This is an account of results in PubChem BioAssay AID720540 (National Center for Advancing Translational Sciences (NCATS), 2013).

The whole screen tested about 1,300 compounds, of which about 460 (35%) were called active. About 39% were inconclusive and are not listed. Calls follow the shape of the dose curve; as a rule, active = well fitted inhibition curve with a large enough effect; inconclusive = small, poorly fitted or top-dose-only effect; inactive = flat fitted curve, though single readings scatter. The list shows a part of the results.
Potency is read from the fitted curve at half-maximal effect.

Chain of Protein phosphatase EYA2 (Homo sapiens) (O00167 whole entry, looked up): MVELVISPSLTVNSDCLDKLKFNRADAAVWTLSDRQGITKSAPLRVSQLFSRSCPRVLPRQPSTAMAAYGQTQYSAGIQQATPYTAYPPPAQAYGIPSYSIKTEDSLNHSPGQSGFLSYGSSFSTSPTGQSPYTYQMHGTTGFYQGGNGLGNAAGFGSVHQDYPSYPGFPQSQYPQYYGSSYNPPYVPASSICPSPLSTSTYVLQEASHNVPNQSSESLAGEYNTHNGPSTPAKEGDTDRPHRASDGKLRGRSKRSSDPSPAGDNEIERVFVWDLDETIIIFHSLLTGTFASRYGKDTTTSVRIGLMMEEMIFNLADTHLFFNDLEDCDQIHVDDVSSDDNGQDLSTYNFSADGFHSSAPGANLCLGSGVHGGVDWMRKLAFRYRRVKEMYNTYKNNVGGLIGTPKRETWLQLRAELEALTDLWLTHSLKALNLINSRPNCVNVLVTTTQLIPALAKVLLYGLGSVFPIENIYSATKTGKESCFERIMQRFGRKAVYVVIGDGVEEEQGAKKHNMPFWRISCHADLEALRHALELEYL

This test concerns the target Protein phosphatase EYA2 (Homo sapiens) (UniProt O00167). The test can be described thus: qHTS for Inhibitors of the Phosphatase Activity of Eya2: Confirmatory Assay for Cherry-picked Compounds. Also: nearly all actives have a fitted effect of over 65% in size.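 As to activity change, negative = inhibition: 0% = DMSO wells and -100% = EGTA control giving full inhibition.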 The note with it: purified EYA2 phosphatase activity, qHTS confirmation; series mostly up to 46.1 µM; activity change, negative = inhibition: at the top concentration. In outline:
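Eya2 (0.2 uM working solution) preincubated 10 min at room temperature with compound in pH 7.5 HEPES buffer with MgCl2, BSA, DTT. OMFP added (50 uM working solution), 10 min more; fluorescence 485/525 nm, normalized to EGTA and DMSO.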
`O=C(COc1ccccc1/C=C1/NC(=O)NC1=O)Nc1ccccc1`: the “activity change, negative = inhibition” value is -25.6% (inactive). In the case of `COC(=O)c1cc2c(ccc3ccccc32)oc1=O`, the Potency is 7.57 µM (active). With `CCCC(=O)NC(c1ccc(OC)c(OC)c1)c1cc(Cl)c2cccnc2c1O` (configuration not stated), the Potency was 2.69 µM (active).

With `COc1cc(NC(=O)c2ccc(S(=O)(=O)N(C)c3ccccc3)cc2)cc(OC)c1`, the “activity change, negative = inhibition” value is -25% (inactive).

On to `Cc1cc(NC(=O)CS(=O)(=O)c2cn(Cc3cccc(Br)c3)c3ccccc23)no1`, for which the “activity change, negative = inhibition” value was -26.3% (inactive).

In the case of `CCOc1cc(C(=O)NC(C)CCc2ccccc2)cc(OCC)c1OCC` (configuration not stated), the “activity change, negative = inhibition” value is 13.9% (inactive).

For the compound `CCOc1ccc(S(=O)(=O)NCc2ccc(C)cc2)c2cccnc12`, the “activity change, negative = inhibition” value was -14.1% (inactive). For the compound `C[C@](N)(Cc1ccc(O)c(O)c1)C(=O)O`, the “activity change, negative = inhibition” value is -6% (inactive). On to `CN(C)C1=C2C=CC=CC2/C(=C2/C=Cc3ccccc32)C=C1` (configuration not stated), for which the Potency was 8.49 µM (active). In the case of `CC(=O)Oc1ccccc1C(=O)Oc1ccc(/C=N/n2cnnc2)cc1`, the Potency is 16.9 µM (active). Still for that read-out and setting: the figure for `Clc1ccc(-c2ccc(CNCc3ccccn3)o2)cc1` is 15.1 µM (active). As for `COc1ccc(C(=O)C2CCCN(C(=O)c3cccc(N(C)C)c3)C2)cc1OC` (configuration not stated), the “activity change, negative = inhibition” value was -24.1% (inactive). In the case of `O=C(O)c1ccccc1-c1ccccc1C(=O)Nc1ccc2c(c1)[nH]c(=O)c1ccccc12`, the Potency was 7.57 µM (active).

With `O=C1c2cccc3cccc(c23)C(=O)N1CCCN1CCN(c2ccc(F)cc2)CC1`, the Potency was 15.1 µM (active). Consider `O=C(NCCCO)c1ccc2nc(-c3ccco3)c(-c3ccco3)nc2c1`, for which the Potency is 9.53 µM (active). Consider `O=C1C(=Cc2ccco2)CCC1=Cc1ccco1`, for which the Potency is 4.78 µM (active).

On to `O=C1C=C(Nc2ccccc2)C(=O)c2ccccc21`, for which the Potency is 6.01 µM (active). As to `Cc1cc2nc(/N=C(\N)NC(=O)N3c4ccccc4Sc4ccccc43)nc(C)c2cc1C`, the “activity change, negative = inhibition” value was -24.6% (inactive).

On to `Cc1cccc2cn[nH]c12`, for which the “activity change, negative = inhibition” value is -0.6% (inactive). For `O=C(NC1=C(Nc2ccc(F)cc2)C(=O)c2ccccc2C1=O)c1ccc(Cl)cc1`, the “activity change, negative = inhibition” value is -23.3% (inactive).

`Cc1cccc(NC2=C(NCCO)C(=O)c3ccccc3C2=O)c1`: the Potency is 16.9 µM (active). For the compound `COc1cc(NC(=O)CSc2ccc(-c3ccccn3)nn2)cc(OC)c1`, the Potency is 2.13 µM (active). `COc1ccc(N(CC(=O)N2CCCCC2)S(=O)(=O)c2c(C)nn(C)c2C)cc1`: the “activity change, negative = inhibition” value was -2.46% (inactive). Same read-out and setting: under `COc1ccc(S(=O)(=O)N2CCC3CC2c2cc(N4CCOCC4)ccc23)cc1` (configuration not stated) stands 17.1% (inactive); under `Cc1ccc(Nc2nnc(SCC(=O)c3c(N)n(C4CC4)c(=O)[nH]c3=O)s2)cc1C`, -26.1% (inactive). `COc1ccc(-n2nc(C)cc2Nc2ccccc2C(=O)O)cc1`: the Potency was 6.01 µM (active). For the compound `COc1ccc(N2CCN(C(c3ccco3)c3sc4nc(C)nn4c3O)CC2)cc1` (configuration not stated), the “activity change, negative = inhibition” value was -27.1% (inactive). Turning to `Cc1ccccc1OCCn1cc(C(=S)N2CCN(C)CC2)c2ccccc21`, the Potency was 16.9 µM (active). In the case of `CN(C)c1ccc(C(=C2C=CC(=[N+](C)C)C=C2)c2ccc(N(C)C)cc2)cc1`, the Potency is 6.01 µM (active).

As to `Cc1cc(NC(=O)CSc2nnnn2-c2ccccc2C)no1`, the “activity change, negative = inhibition” value was -21.9% (inactive).

On to `COCCNC(=O)CCC(=O)NNc1nc2ccccc2c2nc(-c3ccccc3)nn12`, for which the “activity change, negative = inhibition” value is -27% (inactive). Consider `O=C(NNC(=O)c1cc2cc(Br)ccc2oc1=O)c1ccc(O)cc1`, for which the “activity change, negative = inhibition” value was -7.2% (inactive). With `COc1ccc(S(=O)(=O)N2CCN(C(=O)c3cc4c(s3)CCC4)CC2)cc1`, the “activity change, negative = inhibition” value is -25.3% (inactive). Take `O=C(Oc1ccc(C(=S)N2CCOCC2)cc1)c1cccc(Cl)c1`: the Potency is 8.49 µM (active). As for `Cn1cc(SCC(=O)Nc2ccc3c(c2)OCCO3)c2ccccc21`, the “activity change, negative = inhibition” value was -12.8% (inactive). Consider `CCOC(=O)c1cc2c(N)c(C(=O)c3ccc(Br)cc3)sc2[nH]c1=O`, for which the Potency was 1.9 µM (active). Consider `CCOc1ccc2ccccc2c1C(=O)N[C@@H]1C(=O)N2[C@@H]1SC(C)(C)[C@@H]2C(=O)O`, for which the “activity change, negative = inhibition” value is -15.5% (inactive). With `Cc1cc(Nc2ccc([N+](=O)[O-])cc2)c2ccccc2n1`, the “activity change, negative = inhibition” value is -15.4% (inactive). On the same count and under the same terms, the figure for `O=C(Nc1cc(S(=O)(=O)N2CCOCC2)ccc1Cl)c1cc(=O)c2ccccc2o1` is -22.8% (inactive).

Turning to `CCOc1ccc2c(c1)-c1c(ssc1=S)C(C)(C)N2C(=O)CSC1=NCCS1`, the Potency is 16.9 µM (active). The same measure, in the same setting: under `COc1cnc(-c2ccccn2)nc1Oc1ccc(C(C)(C)C)cc1` stands 3.79 µM (active); under `O=C(Nc1nc(-c2ccccn2)cs1)C1CC(=O)N(c2ccc3c(c2)OCCO3)C1` (configuration not stated), 7.57 µM (active). Same read-out and setting: the figure for `CCOC(=O)CN1C(=O)/C(=C2\SC(=S)N(NC(=O)c3cccnc3)C2=O)c2ccccc21` is 19 µM (active). In the case of `C=C(C)COc1ccc(-c2nc(N)nc(C)c2-c2ccc(OC)cc2)c(O)c1`, the Potency is 7.57 µM (active). On to `CCOc1ccc(S(=O)(=O)N2CCN(C)CC2)cc1NC(=O)c1ccccc1F`, for which the Potency was 8.49 µM (active).

On to `O=C(Oc1ccc(C(=S)N2CCCCC2)cc1)c1ccccc1F`, for which the Potency is 13.5 µM (active).

`O=C1C(=O)C(c2ccc(O)cc2O)Oc2cc(O)cc(O)c21` (configuration not stated): the Potency was 8.49 µM (active).
